The values below come from PubChem BioAssay (NCATS).

Inconclusive results are not listed. A call without a number means that no potency is given here. Activity calls are given as the source filed them. Calls come from the whole dose curve; as a rule, active = well fitted inhibition curve with a large enough effect; inconclusive = small, poorly fitted or top-dose-only effect; inactive = no such curve, though single readings can be large or run the other way.
Potency is the fitted concentration of half-maximal effect.

Sequence of Glutaminase kidney isoform, mitochondrial (Homo sapiens) (O94925 whole entry, looked up, canonical isoform): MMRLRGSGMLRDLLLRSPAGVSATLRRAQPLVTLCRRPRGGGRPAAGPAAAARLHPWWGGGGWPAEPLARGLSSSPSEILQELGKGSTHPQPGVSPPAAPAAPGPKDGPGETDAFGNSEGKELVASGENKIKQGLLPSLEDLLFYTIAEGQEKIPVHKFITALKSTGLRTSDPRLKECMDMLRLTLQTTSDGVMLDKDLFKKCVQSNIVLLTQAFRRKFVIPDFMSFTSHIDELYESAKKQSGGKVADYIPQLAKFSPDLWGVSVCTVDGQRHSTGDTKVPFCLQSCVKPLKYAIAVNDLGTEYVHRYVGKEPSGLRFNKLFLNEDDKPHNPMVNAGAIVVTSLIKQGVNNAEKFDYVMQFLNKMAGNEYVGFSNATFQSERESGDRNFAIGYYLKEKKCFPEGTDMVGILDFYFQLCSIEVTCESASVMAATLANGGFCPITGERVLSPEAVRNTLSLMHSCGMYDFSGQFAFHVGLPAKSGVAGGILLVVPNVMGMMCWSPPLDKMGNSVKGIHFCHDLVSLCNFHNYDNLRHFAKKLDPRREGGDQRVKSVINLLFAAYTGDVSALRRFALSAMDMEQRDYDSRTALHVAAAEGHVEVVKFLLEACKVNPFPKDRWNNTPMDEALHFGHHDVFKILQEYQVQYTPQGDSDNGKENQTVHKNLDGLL

In the test the target is Glutaminase kidney isoform, mitochondrial (Homo sapiens) (UniProt O94925). Nature of the test: qHTS for Inhibitors of Glutaminase (GLS): LOPAC Validation (AID 624146). Note: nearly all actives have a fitted effect of over 60% in size. Particulars: glutaminase enzyme activity inhibition; series mostly up to 46.1 µM. The text has this:
Glutaminase (GLS) catalyzes the hydrolysis of glutamine into glutamate and ammonia. It plays a critical role in glutaminolysis, which is an important energy source for proliferating cells. It was shown that c-Myc, an oncogenic transcription factor known to regulate microRNAs and to stimulate cell proliferation, increases glutamine metabolism by stimulating the expression of GLS via direct suppression of miR23a and miR23b.
GLS is also thought to play a pathogenic role on HAD using a human HIV-1 infected macrophage system. […] GLS inhibition limits glutamate release and provides neuroprotection against HIV-1 infected macrophages.
The overall goal of this project is to identify small molecule inhibitors of GLS through quantitative high throughput screening (qHTS) of the MLSMR. A validated potent and selective inhibitor can be used as a tool molecule to further study the pharmacology of its target as well as explore its potential therapeutic application in cancer and inflammatory neurological disorders, such as HIV1-associated dementia (HAD) and multiple sclerosis.
NIH Chemical Genomics Center [NCGC]
NIH Molecular Libraries Probe Centers Network [MLPCN]
Assay Submitter (PI): Barbara S. Slusher, Johns Hopkins University
Three 3 uL of hKGA is dispensed into black well 1536-well plates in 45 mM KH2PO4 (pH 8.2), 0.02% Tween-20. Then 23 nL of compounds are added through pin tool transfer. To this, 1 uL of 1mM L-Glutamine and 1 uL of a solution of L-Glutamateoxidase, HRP, Amplex red are added. Plate is centrifuged for 25 sec before an initial fluorescence read is obtained on the ViewLux, after 30 min of RT incubation, the final read is taken on the ViewLux.
Take `Nc1ncnc2c1nc(Br)n2C1OC2COP(=O)(O)O[C@@H]2C1O` (stereo not given in full): the Potency entry was “inactive”.
For `CC1=C(/C=C/C(C)=C/C=C/C(C)=C\C(=O)O)C(C)(C)CCC1`, the Potency entry was “inactive”.
For the molecule `Nc1ccc(-c2ccc3ccccc3n2)cc1`, the Potency entry was “inactive”.
With `O=C1Nc2ccc(I)cc2/C1=C/c1cc(Br)c(O)c(Br)c1` the entry was “inactive”; with `Nc1ccc(-c2nc3ccc(-c4nc5ccc(N)cc5[nH]4)cc3[nH]2)cc1`, 5.01 µM (active); with `C=CCN1CCc2cc(O)c(O)cc2C(c2ccccc2)C1` (stereo not given), “inactive”.
With `N=C(N)c1ccccc1`, the Potency result was “inactive”.
For the molecule `CSC(N)=NCCC[C@H](N)C(=O)O`, the Potency result is “inactive”.
Regarding `Cc1cccc(C(=O)NCN2CCN(c3ccccc3C#N)CC2)c1`, the Potency result was “inactive”.
As for `Nc1ccc2c3c(cccc13)C(=O)NC2=O`, the entry is “inactive”; as for `O=C(O)/C=C/c1cnc[nH]1`, “inactive”; as for `CN1CCC2(CCN3CCc4c(oc5ccccc45)C3C2)N(C)C1=O` (stereo not given), “inactive”.
For the molecule `CCN(CC)CCCCCCCCOC(=O)c1cc(OC)c(OC)c(OC)c1`, the Potency result was “inactive”.
As for `Cc1cc2c(cc1Cl)N(C(=O)Nc1ccnc3ccccc13)CC2`, the figure is 7.08 µM (active); as for `COc1ccc(CCN(C)CCc2ccc(OC)c(OC)c2)cc1OC`, “inactive”.
For `CCSC(=N)N`, the Potency entry is “inactive”.
As for `CCc1ccc2c(-c3cccc(Cl)c3)nc(=O)n(CC)c2n1`, the entry is “inactive”; as for `COc1cc(/C=C(\C#N)C(=O)Nc2nnc(C(F)(F)F)s2)ccc1OCc1ccc(C(F)(F)F)cc1C(F)(F)F`, “inactive”.
With `CC1CCN=C(N)S1` (stereo not given) the entry was “inactive”; with `Nc1nc2c(cnn2CCc2ccccc2)c2nc(-c3ccco3)nn12`, “inactive”; with `Cc1ccc([N+](=O)[O-])cc1S(=O)(=O)N(C)C`, “inactive”.
As for `c1ccc2c(c1)CC(N1CCN(c3cccc4c3OCCO4)CC1)C2`, the entry is “inactive”; as for `CCN(CC)CCOC(=O)c1cc(Cl)c(N)cc1OC`, “inactive”.
Consider `CCCCCCCCCCC/C=C\C(C)(C)/C=C\CCCC(=O)O`, for which the Potency entry is “inactive”.
As for `NCC(O)(CS(=O)(=O)O)c1ccc(Cl)cc1` (stereo not given), the entry is “inactive”; as for `N[C@@H](CS(=O)O)C(=O)O`, “inactive”.
With `NCC(O)C1CCCCCCC1` (stereo not given), the Potency entry is “inactive”.
As to `COc1cccc(OC)c1OCCNCC1CSc2ccccc2O1` (stereo not given), the Potency result is “inactive”.
Take `N[C@H](C(=O)O)[C@H](O)C(=O)O`: the Potency result is “inactive”.
For the molecule `c1ccc2nc(C3=NCCN3)ccc2c1`, the Potency result was “inactive”.
Turning to `COc1ccc(CCn2nnnc2C2(c3ccc(C)cc3)CC2)cc1`, the Potency result is “inactive”.
With `Oc1cc2c(cc1O)C(c1ccccc1)CNCC2` (stereo not given) the figure was 0.631 µM (active); with `O=C(O)[C@H]1NCCC[C@H]1C(=O)O`, “inactive”; with `N[C@H]1CONC1=O`, “inactive”.
For the molecule `COc1ccc(C(=O)NCc2cccnc2)cc1C(=O)NCc1cccnc1`, the Potency entry was “inactive”.
As to `CN1C2CCC1CC(OC(c1ccccc1)c1ccccc1)C2` (stereo not given), the Potency result was “inactive”.
With `Cc1cc(Cn2cnc3c2C[C@@H](C(=O)O)N(C(=O)C(c2ccccc2)c2ccccc2)C3)ccc1N` the entry was “inactive”.
As for `O=C(N[C@@H](Cc1ccccc1)C(=O)CCl)OCc1ccccc1`, the entry is “inactive”; as for `Cn1cc(C(=O)OCC2CCN(CCNS(C)(=O)=O)CC2)c2ccccc21`, “inactive”; as for `NCCC1CCCC(CCN)N1` (stereo not given), “inactive”.
